The values below come from PubChem BioAssay AID434959 (Broad Institute, 2010).

Molecules are shown by their SMILES. Out of some 30,000 compounds screened, about 110 (0.37%) were called active. The full list was thinned out, with actives kept by preference. Values without a mark were called inactive.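 Rule for the calls: active = delta delta Cp rounded down to an integer at or above 3, about 3 SD of DMSO wells; inactive = the rest.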

The nature of the assay: YB-1 transcript reduction by qRT-PCR – cell-based, fluorescence, primary screen (AID 434959).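 Note: higher means less YB-1 transcript or more CDIP transcript relative to DMSO.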 Particulars: U2OS, qRT-PCR YB-1 vs CDIP delta delta Cp, 16 h; hits give high values; zero = DMSO, each unit about twofold. A general note: Quantitative PCR measures a nucleic acid by following its amplification.
`COc1ccc(C#Cc2ccc3c(c2)[C@]2(C(=O)N3)[C@H](C(=O)N3CCc4cc(OC)c(OC)cc4C3)[C@H]3C(=O)O[C@H](c4ccccc4)[C@H](c4ccccc4)N3[C@@H]2c2ccc(O)cc2)cc1`: the delta Cp (YB-1 minus CDIP) was 0.269. Under `C[C@@H]1CN([C@H](C)CO)C(=O)CCCn2cc(nn2)CO[C@H]1CN(C)S(=O)(=O)c1ccc(Oc2ccccc2)nc1` stands -0.176; under `C[C@@H]1CCCCO[C@H](CN(C)C(=O)c2ccccc2)[C@@H](C)CN([C@H](C)CO)C(=O)c2cc(NC(=O)Nc3cccc4ccccc34)ccc2O1`, -0.0616; under `C[C@@H]1CN([C@@H](C)CO)C(=O)Cc2cc(NC(=O)Nc3cccc4ccccc34)ccc2O[C@@H]1CN(C)CC1CCCCC1`, 0.088.

As to `COc1cc(O[C@@H]2O[C@H](CO[C@H]3OC[C@](O)(COC(=O)c4ccc(O)c(OC)c4)[C@H]3O)[C@@H](O)[C@H](O)[C@H]2O)ccc1O`, the delta Cp (YB-1 minus CDIP) is 0.323. `CC(C)(C)c1ccc(-c2[nH]nc(NC(=O)c3ccccc3Cl)c2Br)cc1`: the delta Cp (YB-1 minus CDIP) was 0.0133. As for `C[C@@H]1CN([C@@H](C)CO)C(=O)CCCn2nncc2CO[C@@H]1CN(C)Cc1ccccc1`, the figure is 0.131; as for `C[C@@H]1CN([C@H](C)CO)C(=O)c2cccc(NS(=O)(=O)c3ccc(F)cc3)c2O[C@@H]1CN(C)C(=O)Nc1ccc(C(F)(F)F)cc1`, -0.00681. Turning to `COc1ccc(S(=O)(=O)Nc2cccc3c2O[C@@H](CN(C)C(=O)Nc2ccccc2)[C@@H](C)CN([C@@H](C)CO)C3=O)cc1`, the delta Cp (YB-1 minus CDIP) was -0.0223. `CCCN(C)C[C@@H]1OCCCC[C@@H](C)Oc2ccc(NC(=O)CCCN(C)C)cc2C(=O)N([C@H](C)CO)C[C@@H]1C`: the delta Cp (YB-1 minus CDIP) is -0.0474. Under `C[C@H]1CN([C@@H](C)CO)C(=O)Cc2cc(NC(=O)Nc3ccc(F)cc3)ccc2O[C@H]1CN(C)S(=O)(=O)c1ccccc1` stands -0.124; under `Cc1noc(C)c1S(=O)(=O)Nc1ccc2c(c1)CC(=O)N([C@@H](C)CO)C[C@H](C)[C@H](CN(C)S(=O)(=O)c1ccc(Cl)cc1)O2`, 0.105.

`C[C@H](CO)N1C[C@H](C)[C@@H](CN(C)Cc2ccc3c(c2)OCO3)OCc2cnnn2CCCC1=O`: the delta Cp (YB-1 minus CDIP) was -0.135. Under `Cc1noc(C)c1NC(=O)Nc1ccc2c(c1)CC(=O)N([C@H](C)CO)C[C@@H](C)[C@@H](CN(C)Cc1ccncc1)O2` stands -0.309; under `COc1ccc2c(c1)C(=O)CC(c1ccccc1)O2` (centres undefined), -0.382. Under `C[C@H](CO)N1C[C@H](C)[C@@H](CN(C)S(=O)(=O)c2ccccc2)Oc2c(NS(=O)(=O)c3cn(C)cn3)cccc2C1=O` stands 0.133; under `Cc1cc(C(=O)Nc2cccc3c2O[C@@H](CN(C)C(=O)Nc2ccc4c(c2)OCO4)[C@H](C)CN([C@@H](C)CO)C3=O)n(C)n1`, -0.0832. Consider `Cc1ccc(S(=O)(=O)Nc2cccc3c2O[C@@H](CN(C)S(=O)(=O)c2c(C)noc2C)[C@@H](C)CN([C@H](C)CO)C3=O)cc1`, for which the delta Cp (YB-1 minus CDIP) is -0.382. Under `COc1ccc(CN(C)C[C@@H]2Oc3c(NC(=O)C4CC4)cccc3C(=O)N([C@@H](C)CO)C[C@H]2C)cc1` stands -0.213; under `C[C@@H]1CN([C@@H](C)CO)C(=O)c2cc(NC(=O)Cc3ccccc3)ccc2O[C@@H]1CN(C)S(=O)(=O)c1ccccc1`, 0.109. Under `CCOC(=O)c1cc(=O)c2ccc(OCc3ccccc3)cc2o1` stands 0.522; under `COC(=O)CCCCCCC(=O)N/N=C/c1ccc(C(=O)O)cc1`, -0.219. Turning to `C[C@@H]1CN([C@H](C)CO)C(=O)c2cccc(NC(=O)c3ccncc3)c2O[C@@H]1CN(C)C`, the delta Cp (YB-1 minus CDIP) is -0.219. `C[C@@H]1CN([C@H](C)CO)C(=O)c2cc(NC(=O)Nc3ccc4c(c3)OCO4)ccc2O[C@H]1CN(C)Cc1ccc(-c2ccccc2)cc1`: the delta Cp (YB-1 minus CDIP) is 0.369. Regarding `C[C@H]1CN([C@@H](C)CO)C(=O)c2cccc(NC(=O)Nc3ccccc3)c2O[C@H]1CN(C)C(=O)Nc1cccc2ccccc12`, the delta Cp (YB-1 minus CDIP) was 0.0743. Under `COc1ccc(NC(=O)N(C)C[C@@H]2Oc3c(NC(=O)c4ccc(-c5nccs5)cc4)cccc3C(=O)N([C@H](C)CO)C[C@@H]2C)cc1` stands -0.282; under `C[C@H](CO)N1C[C@H](C)[C@@H](CN(C)Cc2ccc(Cl)c(Cl)c2)Oc2c(NC(=O)C3CCCCC3)cccc2C1=O`, -0.923.

As to `Cc1noc(C)c1S(=O)(=O)Nc1ccc2c(c1)C(=O)N([C@@H](C)CO)C[C@H](C)[C@H](CN(C)Cc1ccc(C(=O)Nc3ccccc3N)cc1)O2`, the delta Cp (YB-1 minus CDIP) is -0.223. As for `C[C@H]1CN([C@@H](C)CO)C(=O)c2cc(NS(=O)(=O)c3cccs3)ccc2O[C@@H]1CN(C)C(=O)Nc1cccc2ccccc12`, the figure is -0.308; as for `C[C@H]1CN([C@@H](C)CO)C(=O)c2cc(NC(=O)C3CCCCC3)ccc2O[C@H]1CN(C)S(=O)(=O)c1cn(C)cn1`, -0.0642; as for `C[C@H](CO)N1C[C@H](C)[C@H](CN(C)Cc2ccc(-c3ccccc3)cc2)Oc2ccc(NC(=O)Nc3ccc(F)cc3)cc2CC1=O`, -0.469. Under `Cc1onc(-c2c(Cl)cccc2Cl)c1C(=O)N=S(C)(C)=O` stands -0.447; under `Cc1ccc(-n2c(C)nc3sc4c(c3c2=O)CCC4)cc1`, 5.31 (active). Under `Cc1ccc(CN(C)C[C@@H]2OCc3cnnn3CCCC(=O)N([C@@H](C)CO)C[C@H]2C)cc1` stands -0.0292; under `Oc1ccc2c(c1)OCC1c3cc4c(cc3OC21)OCO4` (centres undefined), 0.271; under `COC(=O)[C@]1(Cc2ccccc2CN=[N+]=[N-])N=C(c2ccc(OCCCO)cc2)O[C@@H]1c1ccccc1CN=[N+]=[N-]`, 0.139. In the case of `C[C@@H]1CN([C@@H](C)CO)C(=O)CCCn2cc(nn2)CO[C@@H]1CN(C)C(=O)C1CCCCC1`, the delta Cp (YB-1 minus CDIP) is -0.464.

On to `Cc1noc(C)c1S(=O)(=O)Nc1ccc2c(c1)CC(=O)N([C@@H](C)CO)C[C@H](C)[C@H](CN(C)C(=O)Nc1cccc3ccccc13)O2`, for which the delta Cp (YB-1 minus CDIP) is -0.29. As for `C[C@@H]1CN([C@H](C)CO)C(=O)c2cc(NC(=O)CCCN(C)C)ccc2O[C@H]1CN(C)Cc1ccc(C(=O)O)cc1`, the figure is -0.213; as for `C[C@@H]1CN([C@@H](C)CO)C(=O)Cc2cc(NC(=O)C3CCCCC3)ccc2O[C@@H]1CN(C)CC1CCCCC1`, 0.332. Under `COc1cc(/C(C)=C/C(C)=C\C(=O)O)oc(=O)c1C` stands -0.492; under `C=CCN1C(=O)[C@]2(O[C@H](CCn3cc(CCO)nn3)[C@@H]([Si](C)(C)c3ccc(OC)cc3)[C@@H]2C)c2cc(N3CCOC3=O)ccc21`, -0.00312. For `Cc1ccc(S(=O)(=O)N(C)C[C@@H]2Oc3ccc(NC(=O)NC4CCCCC4)cc3C(=O)N([C@@H](C)CO)C[C@H]2C)cc1`, the delta Cp (YB-1 minus CDIP) was 0.362. Under `COc1ccc(S(=O)(=O)Nc2ccc3c(c2)C(=O)N([C@H](C)CO)C[C@@H](C)[C@@H](CN(C)CC2CCCCC2)O3)cc1` stands 0.268; under `C[C@@H]1CN([C@H](C)CO)C(=O)CCCn2nncc2CO[C@@H]1CN(C)C(=O)OCc1ccccc1`, 0.0587. Take `C[C@@H]1CN([C@H](C)CO)C(=O)c2cccc(NC(=O)Nc3ccc4c(c3)OCO4)c2O[C@@H]1CN(C)Cc1ccccc1`: the delta Cp (YB-1 minus CDIP) is -0.407. As for `O=C(N/N=C/c1cc(F)ccc1O)c1ccccc1O`, the figure is 0.293; as for `Cc1ccoc1CC[N+](C)(C)C`, -0.0929; as for `C[C@@H]1CN([C@H](C)CO)C(=O)c2cc(NC(=O)CCCN(C)C)ccc2O[C@H]1CN(C)S(=O)(=O)c1ccc(Cl)cc1`, -0.394.

Regarding `CNC[C@H]1Oc2ccc(NS(=O)(=O)c3ccc(F)cc3)cc2C(=O)N([C@@H](C)CO)C[C@@H]1C`, the delta Cp (YB-1 minus CDIP) is -0.0588. `O=C(O)CCCCCC(=O)N/N=C/c1ccncc1Br`: the delta Cp (YB-1 minus CDIP) is -0.0121. As for `CC(=O)N1[C@@H](c2ccc(C)cc2)SC(C)(C)[C@@H]1C(=O)O`, the figure is -0.179; as for `COc1ccc(S(=O)(=O)Nc2ccc3c(c2)CC(=O)N([C@H](C)CO)C[C@H](C)[C@H](CN(C)C(=O)Nc2ccccc2)O3)cc1`, 0.185. Under `C[C@H]1CN([C@@H](C)CO)C(=O)Cc2cc(NC(=O)CCCN(C)C)ccc2O[C@@H]1CN(C)Cc1ccc(-c2ccccc2)cc1` stands -1.08; under `C[C@@H]1CN([C@H](C)CO)C(=O)Cc2cc(NC(=O)Cn3cnnn3)ccc2O[C@@H]1CN(C)S(=O)(=O)c1ccc(F)cc1`, 0.145; under `C[C@@H]1CN([C@H](C)CO)C(=O)CCCn2cc(nn2)CO[C@@H]1CN(C)Cc1ccccc1C(=O)O`, -0.246.

Take `C[C@H]1CN([C@@H](C)CO)C(=O)c2cccc(NC(=O)Nc3ccc(F)cc3)c2O[C@@H]1CN(C)C(=O)Nc1ccc2c(c1)OCO2`: the delta Cp (YB-1 minus CDIP) was 1.42.

Take `O=C(CCCCCCC(=O)Nc1ccccc1O)N/N=C/c1ccc2c(c1)Cc1ccccc1-2`: the delta Cp (YB-1 minus CDIP) is 0.456. In the case of `C[C@@H]1CN([C@@H](C)CO)C(=O)CCCn2nncc2CO[C@H]1CN(C)Cc1ccc(C(F)(F)F)cc1`, the delta Cp (YB-1 minus CDIP) was -0.415.

As to `C[C@H]1CN([C@@H](C)CO)C(=O)Cc2cc(N(C)C)ccc2O[C@@H]1CN(C)Cc1ccc(-c2ccccc2)cc1`, the delta Cp (YB-1 minus CDIP) is 0.0659. With `Cc1ccc(S(=O)(=O)Nc2ccc3c(c2)C(=O)N([C@H](C)CO)C[C@H](C)[C@H](CN(C)S(=O)(=O)c2ccc(F)cc2)O3)cc1`, the delta Cp (YB-1 minus CDIP) was 0.151. As for `C[C@@H]1CN([C@H](C)CO)C(=O)c2cc(N(C)C)ccc2O[C@@H]1CN(C)S(C)(=O)=O`, the figure is -0.194. Under `COc1ccc(OC)c(CCCc2cc(OC)ccc2OC)c1` stands 10.3 (active).

Regarding `COc1cc(CCC(=O)O)oc(=O)c1`, the delta Cp (YB-1 minus CDIP) was 0.941.
